Experimental data published in the supplement of paper PMC12282887.
± gives the standard deviation of the averaged measurements.

Key:
Test in all cases: promoter activity interaction Z-score (Lux/OD deviation from empty-vector control); higher = stronger promoter induction by the compound
[1] = system: E. coli BW25113 acrABp lux reporter
In short: (§1)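 Every compound was given at four 1:2 dilutions, in biological duplicates, to E. coli BW25113 carrying low-copy luxCDABE promoter reporters in wild-type or single-gene deletion backgrounds. Growth in 40 µl LB Lennox in 384-well plates at 37°C was followed by OD600 and luminescence readings every 30 min for 12 h, integrated over 0–8 h for wild type and 1–9 h for deletion strains, with wells below 10% of the median growth value excluded. Scores are Z-transformed residuals of growth-normalised luminescence fitted against a control.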

[2] = system: E. coli BW25113 marRABp lux reporter
In short: as §1

[3] = system: E. coli BW25113 micFp lux reporter
In short: as §1

[4] = system: E. coli BW25113 ompFp lux reporter
In short: as §1

[5] = system: E. coli BW25113 robp lux reporter
In short: as §1

[6] = system: E. coli BW25113 soxSp lux reporter
In short: as §1

[7] = system: E. coli BW25113 tolCp lux reporter
In short: as §1

[8] = 0.28 µg/ml, genetic background: wild type
[9] = 0.28 µg/ml, genetic background: ΔmarA
[10] = 0.28 µg/ml, genetic background: Δrob
[11] = 0.28 µg/ml, genetic background: ΔsoxS
[12] = 0.56 µg/ml, genetic background: wild type
[13] = 0.56 µg/ml, genetic background: ΔmarA
[14] = 0.56 µg/ml, genetic background: Δrob
[15] = 0.56 µg/ml, genetic background: ΔsoxS
[16] = 1.1 µg/ml, genetic background: wild type
[17] = 1.1 µg/ml, genetic background: ΔmarA
[18] = 1.1 µg/ml, genetic background: Δrob
[19] = 1.1 µg/ml, genetic background: ΔsoxS
[20] = 2.2 µg/ml, genetic background: wild type

CC[C@H]1OC(=O)[C@H](C)[C@@H](O[C@H]2C[C@@](C)(OC)[C@@H](O)[C@H](C)O2)[C@H](C)[C@@H](O[C@@H]2O[C@H](C)C[C@H](N(C)C)[C@H]2O)[C@](C)(O)C[C@@H](C)CN(C)[C@H](C)[C@@H](O)[C@]1(C)O [Azithromycin]
promoter activity interaction Z-score [1, 8]: 0.612 ± 0.28 | promoter activity interaction Z-score [1, 9]: -0.667 ± 0.48 | promoter activity interaction Z-score [1, 10]: 0.324 ± 0.28 | promoter activity interaction Z-score [1, 11]: 0.489 ± 0.8 | promoter activity interaction Z-score [1, 12]: 1.13 ± 0.12 | promoter activity interaction Z-score [1, 13]: 0.048 ± 0.66 | promoter activity interaction Z-score [1, 14]: 2.23 ± 0.08 | promoter activity interaction Z-score [1, 15]: 3.66 ± 1.6 | promoter activity interaction Z-score [1, 16]: 4.08 ± 1 | promoter activity interaction Z-score [1, 17]: 6.35 ± 6.2 | promoter activity interaction Z-score [1, 18]: 3.65 ± 1.2 | promoter activity interaction Z-score [1, 19]: 4.28 ± 1.8 | promoter activity interaction Z-score [1, 20]: 7.14 ± 1.1 | promoter activity interaction Z-score [2, 8]: 0.645 ± 0.36 | promoter activity interaction Z-score [2, 9]: 0.703 ± 1.2 | promoter activity interaction Z-score [2, 10]: 0.528 ± 0.82 | promoter activity interaction Z-score [2, 11]: 0.0278 ± 0.18 | promoter activity interaction Z-score [2, 12]: 1.8 ± 0.42 | promoter activity interaction Z-score [2, 13]: 1.75 ± 0.93 | promoter activity interaction Z-score [2, 14]: 1.66 ± 0.88 | promoter activity interaction Z-score [2, 15]: 3.09 ± 1.8 | promoter activity interaction Z-score [2, 16]: 4.3 ± 0.46 | promoter activity interaction Z-score [2, 17]: 4.49 ± 2 | promoter activity interaction Z-score [2, 18]: 2.983 ± 0.0035 | promoter activity interaction Z-score [2, 19]: 4.44 ± 2.6 | promoter activity interaction Z-score [3, 8]: 0.698 ± 0.19 | promoter activity interaction Z-score [3, 9]: -0.163 ± 0.0028 | promoter activity interaction Z-score [3, 10]: 0.125 ± 0.087 | promoter activity interaction Z-score [3, 11]: 0.248 ± 0.093 | promoter activity interaction Z-score [3, 12]: 0.273 ± 0.86 | promoter activity interaction Z-score [3, 13]: -0.14 ± 0.018 | promoter activity interaction Z-score [3, 14]: 0.558 ± 0.35 | promoter activity interaction Z-score [3, 15]: -0.483 ± 0.018 | promoter activity interaction Z-score [3, 16]: -0.839 ± 0.87 | promoter activity interaction Z-score [3, 17]: -0.439 ± 0.056 | promoter activity interaction Z-score [3, 18]: 0.39 ± 0.33 | promoter activity interaction Z-score [3, 19]: -0.925 ± 0.18 | promoter activity interaction Z-score [3, 20]: -1.39 | promoter activity interaction Z-score [4, 8]: 0.438 ± 0.0074 | promoter activity interaction Z-score [4, 9]: -0.225 ± 0.85 | promoter activity interaction Z-score [4, 10]: 0.663 ± 0.29 | promoter activity interaction Z-score [4, 11]: 0.266 ± 1.3 | promoter activity interaction Z-score [4, 12]: 1.95 ± 0.52 | promoter activity interaction Z-score [4, 13]: 1.13 ± 0.094 | promoter activity interaction Z-score [4, 14]: 3.25 ± 1.9 | promoter activity interaction Z-score [4, 15]: 2.77 ± 0.12 | promoter activity interaction Z-score [4, 16]: 0.0139 ± 0.62 | promoter activity interaction Z-score [4, 17]: 0.739 ± 3.3 | promoter activity interaction Z-score [4, 18]: -0.756 ± 0.22 | promoter activity interaction Z-score [4, 19]: 3.18 ± 1.5 | promoter activity interaction Z-score [5, 8]: -0.606 ± 0.46 | promoter activity interaction Z-score [5, 9]: -2.26 ± 0.22 | promoter activity interaction Z-score [5, 10]: -1.42 ± 0.052 | promoter activity interaction Z-score [5, 11]: -1.11 ± 0.5 | promoter activity interaction Z-score [5, 12]: -1.97 ± 0.83 | promoter activity interaction Z-score [5, 13]: -2.42 ± 0.28 | promoter activity interaction Z-score [5, 14]: -1.4 ± 0.26 | promoter activity interaction Z-score [5, 15]: -1.99 ± 0.19 | promoter activity interaction Z-score [5, 16]: -3.21 ± 1 | promoter activity interaction Z-score [5, 17]: -3.49 ± 0.67 | promoter activity interaction Z-score [5, 18]: -2.09 ± 0.15 | promoter activity interaction Z-score [5, 19]: -2.73 ± 0.21 | promoter activity interaction Z-score [5, 20]: -3.03 | promoter activity interaction Z-score [6, 8]: 0.146 ± 0.018 | promoter activity interaction Z-score [6, 9]: -0.132 ± 0.027 | promoter activity interaction Z-score [6, 10]: 0.101 ± 0.33 | promoter activity interaction Z-score [6, 11]: 0.569 ± 0.9 | promoter activity interaction Z-score [6, 12]: 0.342 ± 0.019 | promoter activity interaction Z-score [6, 13]: -0.134 ± 0.052 | promoter activity interaction Z-score [6, 14]: 0.401 ± 0.02 | promoter activity interaction Z-score [6, 15]: 1.917 ± 0.018 | promoter activity interaction Z-score [6, 16]: 2.27 ± 0.33 | promoter activity interaction Z-score [6, 17]: 1.16 ± 0.1 | promoter activity interaction Z-score [6, 18]: 1.69 ± 0.21 | promoter activity interaction Z-score [6, 19]: 2.06 ± 0.22 | promoter activity interaction Z-score [6, 20]: 2.59 ± 1.8 | promoter activity interaction Z-score [7, 8]: 1.23 ± 0.81 | promoter activity interaction Z-score [7, 9]: 0.138 ± 0.034 | promoter activity interaction Z-score [7, 10]: 0.66 ± 0.69 | promoter activity interaction Z-score [7, 11]: 2.05 ± 0.54 | promoter activity interaction Z-score [7, 12]: 1.21 ± 1.3 | promoter activity interaction Z-score [7, 13]: 0.283 ± 0.058 | promoter activity interaction Z-score [7, 14]: 1.89 ± 0.14 | promoter activity interaction Z-score [7, 15]: 2.57 ± 1.3 | promoter activity interaction Z-score [7, 16]: 3.44 ± 0.47 | promoter activity interaction Z-score [7, 17]: 1.58 ± 1.8 | promoter activity interaction Z-score [7, 18]: 4.99 ± 0.58 | promoter activity interaction Z-score [7, 19]: 4.53 ± 2 | promoter activity interaction Z-score [7, 20]: 5.2 ± 2.8
